The values below come from PubChem BioAssay AID485270 (The Scripps Research Institute Molecular Screening Center, 2010).

About 5,800 (1.8%) of roughly 330,000 compounds were called active. For the sample, actives were picked, then their nearest neighbours and some compounds at random. Unmarked numbers belong to inactive results. Cut-off read from the data, not from the text of the source: active = inhibition mostly above about 38% (no sharp cut-off); inactive = mostly below about 40%.

The target of this test is Orexin/Hypocretin receptor type 1 (Homo sapiens) (UniProt O43613). Nature of the test: blocks the human orexin 1 receptor (AID 485270).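 Note: 0% = agonist challenge alone and 100% = reference antagonist.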 Particulars: OX1R-expressing cells, FRET antagonist read-out; at 6.6 µM; hits give high values.
Chain of Orexin/Hypocretin receptor type 1 (Homo sapiens) (O43613 whole entry, looked up): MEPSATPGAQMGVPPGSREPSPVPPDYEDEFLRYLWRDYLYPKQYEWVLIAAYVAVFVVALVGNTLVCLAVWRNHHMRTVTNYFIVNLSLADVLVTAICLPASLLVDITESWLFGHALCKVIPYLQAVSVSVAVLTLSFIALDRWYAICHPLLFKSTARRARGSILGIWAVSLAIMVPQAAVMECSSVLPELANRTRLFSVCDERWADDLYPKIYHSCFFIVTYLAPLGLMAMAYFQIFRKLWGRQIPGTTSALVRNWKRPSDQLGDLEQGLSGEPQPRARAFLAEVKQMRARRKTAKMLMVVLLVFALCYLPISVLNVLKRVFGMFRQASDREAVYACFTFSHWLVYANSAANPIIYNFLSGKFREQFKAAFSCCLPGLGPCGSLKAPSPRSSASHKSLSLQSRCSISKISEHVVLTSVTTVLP
Take `O=C(Cn1cnc2ccccc2c1=O)NNC(=O)c1ccccc1F`: the inhibition was 6.41%.
In the case of `CS(=O)(=O)c1ccccc1C(=O)Nc1ccc2sccc2c1`, the inhibition was 11.8%.
`Cc1ccc(S(=O)(=O)N2C3C=CC(C3)C2C(=O)O)cc1` (configuration not stated): the inhibition is 7.96%.
The same measure for `Nc1nc(-c2sc3nc4c(cc3c2N)CCCC4)nc(N2CCOCC2)n1`: 95.8% (active); for `CCC(=C/c1sc2ccc3ccccc3c2[n+]1C)/C=C1\Sc2ccc3ccccc3c2N1C`: 42.8% (active).
Turning to `O=C(COC(=O)c1cccnc1Cl)Nc1ccc(S(=O)(=O)N2CCOCC2)cc1`, the inhibition was 7%.
For the compound `NC[C@H](Cc1ccccc1)NCCc1cc(C(F)(F)F)cc(C(F)(F)F)c1`, the inhibition is 4.07%.
With `CCN(CC)S(=O)(=O)c1ccc(N2CCCC2)c(NC(=O)c2ccc([N+](=O)[O-])o2)c1`, the inhibition is 25.5%.
With `COc1ccc(CC(=O)N[C@@H]2c3cc(OC)c(OC)cc3C[C@H]2OCc2ccccc2)cc1`, the inhibition was 16%.
For the compound `CCCS(=O)(=O)N1CCC(CCOc2ccccc2)(C(=O)OCC)CC1`, the inhibition is 17.7%.
In the case of `Cc1ccc2nc3c(cc(C(=O)NCCc4ccccc4)c(=N)n3CC3CCCO3)c(=O)n2c1` (configuration not stated), the inhibition is 57.5% (active).
For the compound `O=C(COC(=O)c1cccc(Cl)c1)NC(=O)NCc1ccccc1`, the inhibition was 4.12%.
Turning to `CCOCCCNC(=O)c1cc2c(=O)n3ccccc3nc2s1`, the inhibition was 32.8%.
Take `COc1ccc(OC)c(NC(=O)COC(=O)Cc2ccsc2)c1`: the inhibition is 5.5%.
Next, `COc1ccc(S(=O)(=O)N2CCN(CC(=O)N3CCOCC3)CC2)cc1OC`: 7.86%.
Take `CC(C)N(Cc1ccccc1)C(=O)COC(=O)c1ccccc1SCC(=O)N1CCCC1`: the inhibition is 60.6% (active).
Next, `O=C(CCCN1C(=O)c2cccc3cccc(c23)C1=O)N1CCN(Cc2ccc3c(c2)OCO3)CC1`: 52.3%; `Cc1ccc2c(c1)C(c1ccccc1)N(C(=O)c1ccc(S(=O)(=O)N3CCOCC3)cc1)CC(=O)N2` (configuration not stated): 7.06%.
Regarding `CC(C)OC(=O)c1cc(NC(=O)C2C3CCC(O3)C2C(=O)O)cc(C(=O)OC(C)C)c1` (configuration not stated), the inhibition is 8.17%.
For `COc1ccc2[nH]c3c(c2c1)CCN1C(=O)C(CC(=O)NCc2cccc(C(F)(F)F)c2)C[C@H](C(=O)N2CCOCC2)[C@@]31C` (some centres not stated), the inhibition was 13%.
The same measure for `CCC(=O)N(C)C(c1ccccc1Cl)c1nnnn1-c1c(C)cccc1C` (configuration not stated): 74.2% (active); for `C[C@@H]1CN([C@@H](C)CO)C(=O)c2cc(NC(=O)C3CC3)ccc2O[C@H]1CN(C)C`: 1.14%.
As for `CC(C)OC(=O)c1c(NC(=O)c2ccco2)sc2c1CCCC2`, the inhibition was 12.4%.
`CCN(C[C@H]1N[C@@](CC)(C(=O)OC)[C@H]2C(=O)N(Cc3ccccc3)C(=O)[C@@H]12)S(=O)(=O)c1ccccc1`: the inhibition is 6.85%.
Take `CC(C)c1ccc(C(=O)OC2CCOC2=O)cc1` (configuration not stated): the inhibition was 27.2%.
Turning to `C=CCn1c(SCC(=O)NCc2ccccc2)nnc1-c1cc(Br)ccc1O`, the inhibition is 13.4%.
The same measure for `CC1CCCCC12NC(=O)N(CC(=O)N1CCN(c3ccccc3)CC1)C2=O` (configuration not stated): -1.13%; for `Cc1cc(NC(=O)COc2ccccc2C#N)no1`: 4.54%.
In the case of `COc1ccc(CCNC(=O)NS(=O)(=O)c2ccc(C)cc2)cc1OC`, the inhibition is -2.44%.
In the case of `CCOC(=O)c1cccc(NC(=O)CN(c2ccc(C)cc2)S(=O)(=O)c2c(C)noc2C)c1`, the inhibition was 68.3%.
As to `COc1ccccc1NC(=O)CN(c1ccccc1OC)S(=O)(=O)c1ccccc1`, the inhibition was 75.8% (active).
As to `NS(=O)(=O)c1ccc(CCNC(=O)CNC(=O)Cc2ccccc2)cc1`, the inhibition was 1.42%.
For `O=C(C[C@H]1C/C=C\C[C@@H](NC(=O)OCC2c3ccccc3-c3ccccc32)C(=O)O[C@@H](c2ccccc2)CNC1=O)N[C@H](CO)Cc1ccccc1`, the inhibition was 6.4%.
On to `Cc1ccc(C(=O)N/C(=C/c2ccc(-c3cccc([N+](=O)[O-])c3)o2)C(=O)NCCCN(C)C)cc1`, for which the inhibition is 63.9% (active).
With `Cc1ccc(NC(=O)COC(=O)C2CC2)cc1S(=O)(=O)N1CCOCC1`, the inhibition was 4.49%.
`Cc1ccc(C)c(S(=O)(=O)N2CCN(c3ncnc4sccc34)CC2)c1`: the inhibition is 28.6% (active).
On to `NS(=O)(=O)c1ccc(CCNC(=O)c2ccc(Cl)cc2[N+](=O)[O-])cc1`, for which the inhibition is 26.8%.
In the case of `O=C(Nc1ccc(-n2cccn2)cc1)C1CCN(Cc2ccsc2)CC1`, the inhibition was -0.73%.
In the case of `COc1ccccc1-c1nnc2n1N=C(c1ccc(OC(F)F)c(OCC3CC3)c1)CS2`, the inhibition was 9.14%.
With `COc1ccc(C(=O)OCC(=O)Nc2ccc3[nH]c(=O)[nH]c3c2)c(OC)c1OC`, the inhibition is 18%.
On to `O=C(CN1C(=O)NC2(CCCC2)C1=O)Nc1cc(C(F)(F)F)ccc1N1CCOCC1`, for which the inhibition was 6.5%.
As to `COc1cccc(CC2(CO)CCCN(Cc3ccc(OC(F)F)cc3)C2)c1` (configuration not stated), the inhibition is 13.4%.
As for `COc1cc(Cl)c(C)cc1NC(=O)CSc1nnc(CN2CCCC2)o1`, the inhibition was 3.58%.
`O=C(N[C@@H]1C/C=C\C[C@@H](CC(=O)N(CCO)Cc2ccccc2)C(=O)N[C@H](Cc2ccccc2)COC1=O)OCC1c2ccccc2-c2ccccc21`: the inhibition is 9.35%.
For `Cc1ccc([C@@H]2CC=C(C(=O)O)[C@H](c3cccc(Cl)c3)N2S(=O)(=O)c2ccc(C)cc2)cc1`, the inhibition was 82.9% (active).
Consider `CC(=O)N/N=C/c1cc2c(cc1[N+](=O)[O-])OCO2`, for which the inhibition was 98.3% (active).
As to `N#Cc1c(NCCO)ccc([N+](=O)[O-])c1NCCO`, the inhibition is 49.8% (active).
Regarding `COc1ccc(Cc2nnc(SCC(=O)Nc3ccc(C)c(Cl)c3)[nH]c2=O)cc1`, the inhibition is 27%.
Regarding `CCCC/C(C)=N/NC(=O)NC1CCCCC1`, the inhibition was 10.5%.
With `Cn1cccc1C(=O)OCC(=O)NCCc1ccccc1`, the inhibition was 5.82%.
As to `Cc1ccc(S(=O)(=O)N(C)c2ccc(OCC(=O)OCc3ccc(C#N)cc3)cc2)cc1`, the inhibition was 5.89%.
As to `CC[C@@H]1CCCCc2ccccc2[C@@H](C(=O)C[C@H](O)CC(C)=O)OC1=O`, the inhibition is 5.92%.
Take `O=c1c2cc([N+](=O)[O-])ccc2nc2n1CCC2`: the inhibition was 59.2% (active).
As for `O=C(Cc1ccc(Cl)c(Cl)c1)Nc1ccc(SC(F)F)cc1`, the inhibition was 17.7%.
For `CC1CC(=NNC(=O)C2COc3ccccc3O2)CC(C)(C)C1` (configuration not stated), the inhibition was 5.91%.
On to `Cc1ccc(C(=O)c2c(NC(=O)c3ccccc3)sc(C)c2C)cc1`, for which the inhibition is 21.9%.
The same measure for `COc1ccc(S(=O)(=O)N(C)C[C@H]2Oc3c(NC(=O)Nc4ccc5c(c4)OCO5)cccc3C(=O)N([C@H](C)CO)C[C@@H]2C)cc1`: 6.37%; for `CN(C(=O)c1cccc(NC(=O)Cc2ccc([N+](=O)[O-])cc2)c1)C1CCC1`: 2.95%; for `COC(=O)C1=C(C)N(Cc2ccccc2)C(=NCCCOC(C)C)N[C@H]1c1ccccc1`: 10.8%.
For `O=C(Nc1ccccc1F)c1ccc(Cn2cc(Br)cn2)cc1`, the inhibition is 8.12%.
For the compound `C=CC1=C(C(=O)O)N2C(=O)[C@@H](NC(=O)/C(=N\OCC(=O)O)c3csc(N)n3)[C@H]2SC1`, the inhibition was 9.76%.
The same measure for `COc1ccc(CNC(=O)C(NS(=O)(=O)c2cccc3nsnc23)C(C)C)cc1` (configuration not stated): 26.5%.

One may read the inhibition as the relative decrease from the control value, in per cent.
